Laboratory results published in PubChem BioAssay AID743258 (The Scripps Research Institute Molecular Screening Center, 2014).
Out of some 3,300 compounds screened, about 100 (3%) were called active. Rule as the data show it: active = inhibition above about 9.5%; inactive = the rest. A selection follows.

These compounds were tested against 1-phosphatidylinositol 4,5-bisphosphate phosphodiesterase gamma-1 (Homo sapiens) (UniProt P19174) (assay: human PLCG1 activity blockade – biochemical, fluorescence, counter-screen for PLC-beta3 inhibitor project (AID 743258)). Conditions: purified PLC-gamma1, fluorogenic substrate, at 12.3 µM, hits give high values.
1-phosphatidylinositol 4,5-bisphosphate phosphodiesterase gamma-1 (Homo sapiens), sequence (P19174 whole entry, looked up): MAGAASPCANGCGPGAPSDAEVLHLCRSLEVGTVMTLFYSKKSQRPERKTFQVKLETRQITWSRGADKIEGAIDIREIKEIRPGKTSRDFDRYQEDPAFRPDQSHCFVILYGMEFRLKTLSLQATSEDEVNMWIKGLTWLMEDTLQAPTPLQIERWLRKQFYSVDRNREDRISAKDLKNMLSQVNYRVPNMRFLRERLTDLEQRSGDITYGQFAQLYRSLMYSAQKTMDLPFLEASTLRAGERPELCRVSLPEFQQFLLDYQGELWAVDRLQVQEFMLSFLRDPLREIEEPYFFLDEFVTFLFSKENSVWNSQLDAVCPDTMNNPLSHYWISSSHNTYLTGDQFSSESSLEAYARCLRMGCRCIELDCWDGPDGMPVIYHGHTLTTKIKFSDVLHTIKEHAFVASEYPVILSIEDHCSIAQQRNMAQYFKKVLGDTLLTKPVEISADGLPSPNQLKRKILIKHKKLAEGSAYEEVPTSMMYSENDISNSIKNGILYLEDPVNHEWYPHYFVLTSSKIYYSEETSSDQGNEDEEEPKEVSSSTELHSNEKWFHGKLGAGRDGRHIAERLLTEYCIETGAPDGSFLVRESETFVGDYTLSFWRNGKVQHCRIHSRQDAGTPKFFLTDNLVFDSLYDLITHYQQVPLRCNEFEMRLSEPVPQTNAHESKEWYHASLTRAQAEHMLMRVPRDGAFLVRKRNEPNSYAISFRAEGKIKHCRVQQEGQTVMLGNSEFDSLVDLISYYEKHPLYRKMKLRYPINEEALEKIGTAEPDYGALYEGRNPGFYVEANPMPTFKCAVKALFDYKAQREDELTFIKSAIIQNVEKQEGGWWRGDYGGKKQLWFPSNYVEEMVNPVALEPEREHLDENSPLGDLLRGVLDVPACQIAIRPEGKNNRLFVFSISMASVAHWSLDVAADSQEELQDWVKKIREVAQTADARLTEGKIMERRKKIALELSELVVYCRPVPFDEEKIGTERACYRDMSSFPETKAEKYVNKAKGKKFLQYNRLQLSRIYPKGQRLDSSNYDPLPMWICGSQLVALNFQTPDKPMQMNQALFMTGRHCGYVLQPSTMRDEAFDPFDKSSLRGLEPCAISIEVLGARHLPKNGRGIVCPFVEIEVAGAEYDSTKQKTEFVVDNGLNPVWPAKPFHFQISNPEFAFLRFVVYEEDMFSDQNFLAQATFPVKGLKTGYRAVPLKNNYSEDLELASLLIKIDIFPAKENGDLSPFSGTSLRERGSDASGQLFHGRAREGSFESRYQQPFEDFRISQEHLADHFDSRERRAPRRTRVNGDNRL

Structure (SMILES)	inhibition
COC(=O)NC1(C(F)(F)F)NC(=O)N(C2CCCCC2)C1=O (stereo not given)	-2.81% (inactive)
Nc1nnc(SCC(=O)OCc2ccc(Cl)c(Cl)c2)s1	-3.53% (inactive)
S=c1[nH]nc(-c2cccnc2)n1/N=C/C(Cl)=C\c1ccccc1	-4.71% (inactive)
Cc1ccccc1C(=O)Nc1ccccc1Sc1ccccc1	-2.19% (inactive)
CCC1CCCCN1C(=O)CSc1nc(C)cc(C)n1 (stereo not given)	-6.45% (inactive)
CCC[C@H]1CCCC/C=C\CCCC(=O)OCCN1C(=O)OC(C)(C)C	1.42% (inactive)
COc1ccc(C(CNC(=O)c2cc(S(=O)(=O)Nc3cccc(C)c3)ccc2C)N2CCCC2)cc1 (stereo not given)	-5.37% (inactive)
O=C1NC2(CCCCC2)N=C1c1ccccc1	-5.81% (inactive)
C[C@]12c3[nH]c4ccc(Cl)cc4c3CCN1C(=O)[C@@H](CC(=O)NCCCn1ccnc1)C[C@@H]2C(=O)N1CCOCC1	-7.65% (inactive)
Cc1cc(C)c(NC(=O)CN2CCOCCOCCOCCOCC2)c(C)c1	-2.06% (inactive)
COc1ccccc1C(=O)Nc1cccc(C(=O)N2CCOCC2)c1	-6.49% (inactive)
CN(C(=O)c1cccc(NC(=O)Cc2cccc([N+](=O)[O-])c2)c1)C1CCCCC1	-5.4% (inactive)
CNC(=O)n1ccc(C(=O)N2CCCCC2)n1	-7.1% (inactive)
NC1=NN(c2cccc(C(=O)O)c2)C(=O)C1	-3.09% (inactive)
O=C(CSc1ccccc1)Nc1cccc(S(=O)(=O)N2CCOCC2)c1	3.57% (inactive)
CCc1c(C)n([O-])c2c([n+]1=O)CCCCC2	-5.96% (inactive)
CC1(C)CC(=O)C=C(NCCN2CCNCC2)C1	-10.6% (inactive)
Cc1ccc(C(=O)Nc2ccc(C)c(S(=O)(=O)N(C)C)c2)s1	-0.35% (inactive)
CC1Oc2ccccc2N(Cc2cccnc2)C1=O (stereo not given)	-5.05% (inactive)
Cc1ccc(S(=O)(=O)Cn2nnnc2CN2CCN(Cc3ccc4c(c3)OCO4)CC2)cc1	0.94% (inactive)
COCCCN(C(=S)Nc1c(C)cc(C)cc1C)C(C)c1ccncc1 (stereo not given)	-0.82% (inactive)
C=CCSC(CC)(CC)C(N)=O	2% (inactive)
O=C1N[C@@H](c2ccccc2)COC(=O)[C@H](Cc2ccc(F)cc2)C/C=C\C[C@@H]1CC(=O)N(CCO)Cc1ccccc1	-2.05% (inactive)

Structure (SMILES)	inhibition
CN(CC(=O)NC1CCCCC1)S(=O)(=O)c1ccc(Br)s1	-5.25% (inactive)
CCOc1ccc(CCNC(=O)COC(=O)CCS(=O)(=O)c2ccc(C)cc2)cc1OCC	1.09% (inactive)
O=C(Nc1ccc(Br)cc1)C1CCC(=O)N1Cc1ccccc1Cl (stereo not given)	-0.49% (inactive)
CC(C)Cn1cnc2c1c(=O)n(CC(O)c1ccccc1)c(=O)n2CC(C)C (stereo not given)	-3.61% (inactive)
O=C(C1CCCO1)N1CCN(C(=S)Nc2cccc(Cl)c2)CC1 (stereo not given)	-5.73% (inactive)
Cc1nc2ccc(NC(=O)c3cccc(S(=O)(=O)N4CCOCC4)c3)cc2s1	-12.2% (inactive)
OC(CNCC1CCCO1)Cn1c2ccc(Br)cc2c2cc(Br)ccc21 (stereo not given)	-8.03% (inactive)
CCOc1cccc(-c2nnc3sc(COc4ccc(OC)cc4)nn23)c1	-4.31% (inactive)
CNC(=O)c1ccc(NC(=O)c2cccc(C(F)(F)F)c2)cc1	-6.45% (inactive)
Cc1cc(NC(=O)CN2C(=O)NC(CC(C)C)C2=O)no1 (stereo not given)	-4.65% (inactive)
CC1(C(=O)NCc2ccccc2)CSCC(=O)N1CCCN1CCOCC1 (stereo not given)	-9.79% (inactive)
Cc1nc2ccccc2nc1CC(O)(c1ccccc1)c1ccccc1	1.82% (inactive)
NC1=CC(=O)C(=O)c2cccnc21	0.29% (inactive)
CC(=O)c1c(C)[nH]c(C(=O)OCC(=O)Nc2cc(S(=O)(=O)N3CCCCC3)ccc2C)c1C	-5.44% (inactive)
Cc1nc(-c2ccc(F)cc2)c(CC(=O)N2CCN(S(=O)(=O)c3ccc(F)cc3)CC2)s1	-5.79% (inactive)
CCOC(=O)[C@]12CCCC=C1N(CCCOC)C(=O)[C@@H]2CC(=O)N1CCOCC1	-3.38% (inactive)
CC(=O)C12CC(C)=C(C)CC1CC1C3CCC4=CC(=O)CCC4(C)C3CCC12C (stereo not given)	-1.14% (inactive)
O=S(=O)(Nc1ccc(Oc2ncccn2)c(Cl)c1)c1ccc(F)cc1	-6.2% (inactive)
O=C1/C(=C\c2ccsc2)NC(=S)N1c1ccccc1	-7.04% (inactive)
C=CCOc1ccccc1/C=N/NC(=O)Cc1ccccc1	-8.16% (inactive)
CC(=O)C1=C(O)C(=O)N(c2cccnc2)C1c1ccc([N+](=O)[O-])cc1 (stereo not given)	-4.99% (inactive)
Nc1nc(NCC(=O)O)nc(N2CCCCCC2)c1[N+](=O)[O-]	0.65% (inactive)
Cc1ccc(C23CC4CC(CC(C(=O)NCC(=O)O)(C4)C2)C3)cc1	9.94% (active)

Structure (SMILES)	inhibition
CN(CC(=O)Nc1ccccc1Cl)C(=O)COc1cccc2c1OC(C)(C)C2	3.1% (inactive)
COc1cc(OC)nc(S(C)(=O)=O)n1	1.91% (inactive)
O=C(COc1ccc(Cl)cc1)N1CCN(c2cccc(C(F)(F)F)c2)CC1	-4.75% (inactive)
Cc1ccc(C)c(N2CCN(S(=O)(=O)c3c(C)[nH]c(C)c3C(=O)N3CCCC3)CC2)c1	-8.57% (inactive)
COc1ccc([N+](=O)[O-])cc1N(CC(O)Cn1nnc2ccccc21)S(=O)(=O)c1ccc(C)cc1 (stereo not given)	-0.66% (inactive)
CCC1S/C(=N/N=C/c2ccco2)NC1=O (stereo not given)	-2.12% (inactive)
COc1ccc(-c2ccc(CN3C(CC(C)C)C(=O)N(Cc4cn(CC5CCCCC5)nn4)CCS3(=O)=O)cc2)cc1 (stereo not given)	0.15% (inactive)
CCc1ccc(-c2nc(SCC(=O)NC3CCCC3)n[nH]2)cc1	-6.5% (inactive)
COc1ccccc1CCNC(=O)CN1C(=O)NC2(CCCC2)C1=O	5.92% (inactive)
O=C(c1ccc2c(c1)OCO2)N1CCNc2ccccc2C1	-5.39% (inactive)
CS(=O)(=O)N(Cc1ccc(Cl)cc1)c1ccc(C(=O)NCCSCc2ccco2)cc1	0.35% (inactive)
C=CC1=C(C(=O)O)N2C(=O)[C@@H](NC(=O)/C(=N\OCC(=O)O)c3csc(N)n3)[C@H]2SC1	88.6% (active)
O=C(O)c1ccc(Cn2c(=S)[nH]c3cc(Cl)ccc3c2=O)cc1	-7.72% (inactive)
CC(C)Oc1ccc(CC(=O)NNC(=S)Nc2ccc(Br)cc2)cc1	-9.3% (inactive)
CC(C)CCSc1ncnc2c1oc1nc3c(cc12)COC(C)(C)C3	-6.65% (inactive)
Cc1cccc([C@@H]2[C@@H]3C(=O)N(Cc4ccccc4)C(=O)[C@@H]3[C@]3(Cc4ccc(Cl)cc4)C(=O)N(c4cccc(Cl)c4)C(=O)N23)c1	3.36% (inactive)
CC1CCN(S(=O)(=O)c2ccc(S(=O)(=O)NCc3ccco3)cc2)CC1	0.59% (inactive)
Cc1nc(Nc2ccccc2C)c2cnn(C)c2n1	-6.74% (inactive)
Cc1c(C(=O)c2cccc([N+](=O)[O-])c2)c2ccccn2c1CCC#N	-0.24% (inactive)
COC(=O)N(C)C[C@@H]1OCc2cnnn2CCCC(=O)N([C@@H](C)CO)C[C@@H]1C	-7.63% (inactive)
Cc1ccc(C(=O)N2CCN(C(=O)N3CCOCC3)CC2)cc1	-6.45% (inactive)
COC(=O)C[C@@H]1CC[C@@H]2[C@H](COc3ccc(NC(=O)c4cccc(F)c4)cc3C(=O)N2C)O1	6.24% (inactive)
CCCCc1nc2ccccc2c(NC(=O)CN2CCN(C)CC2)c1CCC	-4.07% (inactive)

Structure (SMILES)	inhibition
Cc1ccc(-c2cn(S(=O)(=O)c3cccc([N+](=O)[O-])c3)nc2N)cc1	-5.96% (inactive)
O=S1(=O)c2ccc(Br)cc2OC[C@H](Cc2ccccc2)N1Cc1cn(Cc2ccccc2)nn1	1.8% (inactive)
O=c1ccc2c(-c3ccccc3S(=O)(=O)O)c3ccc(O)c(O)c3oc-2c1O	26.6% (active)
COCc1cc(C(C)=O)ccc1OC	-2.07% (inactive)
Cc1cc(NC(=O)COn2nnc3ccccc32)no1	-0.28% (inactive)
COC(=O)CN1C(=O)C(O)=C(C(C)=O)C1c1ccc([N+](=O)[O-])cc1 (stereo not given)	-0.28% (inactive)
COc1ccc(/C(C)=N/N2CCOCC2)c(O)c1	-16.2% (inactive)
O=C(NCCCN1CCCCC1)C1CC(=O)N(CCc2ccccc2)C1 (stereo not given)	0.03% (inactive)
Cc1ccc(-n2ncc3c2CC(C)(C)CC3NC(=O)CCc2cnn(C)c2)cc1 (stereo not given)	-2.59% (inactive)
Cc1cccc(NC(=O)c2ccc3c(=O)n(CC4CCCO4)c(=S)[nH]c3c2)c1 (stereo not given)	-0.76% (inactive)
C=CCN(c1ccc(Cl)cc1)S(=O)(=O)c1cccc(C(=O)OCC(=O)N(C)C)c1	-6.25% (inactive)
Cc1ccc(N2CC(C(=O)NCCS(=O)(=O)N3CCN(c4ccccc4)CC3)CC2=O)cc1 (stereo not given)	-3.74% (inactive)
CCOc1ccccc1C1CC(c2cccc(NS(C)(=O)=O)c2)=NN1C(=O)c1ccccc1 (stereo not given)	-6.72% (inactive)
CC1(C)CC(=O)C=C(NC2CC(C)(C)NC(C)(C)C2)C1	-0.48% (inactive)
Cc1ccc(S(=O)(=O)N2CCCCC2)cc1NC(=O)CCNC(=O)c1ccccc1	-4.84% (inactive)
CCOc1ccccc1NC(=O)CCN1CCN(S(=O)(=O)c2ccc(OC)cc2)CC1	-1.14% (inactive)
O=c1c2ccccc2c(-c2ccccc2)nn1Cc1ccccc1	-4.2% (inactive)
Cc1cccc(C(=O)NCCCN2CCCC2=O)c1	-4.45% (inactive)
O=C(C[C@H]1C(=O)N(c2ccc(F)c(F)c2)C[C@@H]1Cc1ccccc1)Nc1ccccc1	2.94% (inactive)
CC(C)C(NC(=O)C1CCC(C(C)(C)C)CC1)C(=O)NCCCN1CCCCC1 (stereo not given)	8.08% (inactive)
CCc1c(Nc2ccccc2C)nc(N)[nH]c1=O	0.72% (inactive)
